{"source": "paper PMC7862700", "about": "“An all-to-all approach to the identification of sequence-specific readers for epigenetic DNA modifications on cytosine”", "experiment_in_all_cases": "DAPPL (digital affinity profiling via proximity ligation, sequencing); 10 mM Tris-HCl pH 7.5, 50 mM NaCl, 1 mM DTT, 4% glycerol, room temperature, 30 min; GST-TFs on glutathione beads, 16-mer random dsDNA library, 0.1% formaldehyde crosslink after washing; high values mean tight binding", "key": {"FLI1": {"target": "T1, FLI1 (Homo sapiens, UniProt Q01543 1-452)", "T1 sequence": "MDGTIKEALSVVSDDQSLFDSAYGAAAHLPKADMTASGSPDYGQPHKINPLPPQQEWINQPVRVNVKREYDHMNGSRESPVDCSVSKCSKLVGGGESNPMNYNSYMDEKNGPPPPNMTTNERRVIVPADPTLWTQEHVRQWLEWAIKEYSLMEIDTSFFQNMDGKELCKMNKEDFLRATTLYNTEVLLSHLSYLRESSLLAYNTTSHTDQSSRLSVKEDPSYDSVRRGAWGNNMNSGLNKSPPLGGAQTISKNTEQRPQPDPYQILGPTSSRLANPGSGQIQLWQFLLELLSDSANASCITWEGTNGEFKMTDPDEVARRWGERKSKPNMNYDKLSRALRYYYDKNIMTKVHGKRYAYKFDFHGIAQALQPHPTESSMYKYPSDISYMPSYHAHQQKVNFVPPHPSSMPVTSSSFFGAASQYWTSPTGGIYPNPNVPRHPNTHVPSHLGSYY", "settings": "protein: recombinant; tags: N-terminal GST; dsDNA, one strand shown", "procedure,_shortened": "(§1)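 Binding signal is defined as a hexamer's read frequency for one factor over its frequency for the tag-only sample. To obtain reads, GST-fused human transcription factors were expressed in yeast, captured on glutathione beads, barcoded with DNA and pooled with that sample. Pools met 200 nmole of a 16-mer random double-stranded DNA library in Tris/NaCl/DTT/glycerol buffer for 30 min at room temperature before washing, 0.1% formaldehyde crosslinking, proximity ligation (BsaI/T4 ligase, 1 h, 37 °C), PCR and Illumina NextSeq500 sequencing.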"}, "ELK4": {"target": "T2, ELK4 (Homo sapiens, UniProt P28324-2 1-405)", "T2 sequence": "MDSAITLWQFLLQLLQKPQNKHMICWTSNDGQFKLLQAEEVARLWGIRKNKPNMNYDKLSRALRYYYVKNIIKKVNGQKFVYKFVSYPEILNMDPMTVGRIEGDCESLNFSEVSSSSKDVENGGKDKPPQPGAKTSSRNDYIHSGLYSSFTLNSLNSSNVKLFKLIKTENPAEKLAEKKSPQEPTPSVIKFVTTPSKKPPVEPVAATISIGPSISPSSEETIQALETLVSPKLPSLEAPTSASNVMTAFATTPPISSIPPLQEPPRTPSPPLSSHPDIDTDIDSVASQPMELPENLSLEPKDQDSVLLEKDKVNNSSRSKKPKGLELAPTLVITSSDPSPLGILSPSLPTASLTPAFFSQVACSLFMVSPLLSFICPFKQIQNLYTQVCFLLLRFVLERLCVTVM", "settings": "protein: recombinant; tags: N-terminal GST; dsDNA, one strand shown", "procedure,_shortened": "as §1"}, "ETV2": {"target": "T3, ETV2 (Homo sapiens, UniProt O00321 1-342)", "T3 sequence": "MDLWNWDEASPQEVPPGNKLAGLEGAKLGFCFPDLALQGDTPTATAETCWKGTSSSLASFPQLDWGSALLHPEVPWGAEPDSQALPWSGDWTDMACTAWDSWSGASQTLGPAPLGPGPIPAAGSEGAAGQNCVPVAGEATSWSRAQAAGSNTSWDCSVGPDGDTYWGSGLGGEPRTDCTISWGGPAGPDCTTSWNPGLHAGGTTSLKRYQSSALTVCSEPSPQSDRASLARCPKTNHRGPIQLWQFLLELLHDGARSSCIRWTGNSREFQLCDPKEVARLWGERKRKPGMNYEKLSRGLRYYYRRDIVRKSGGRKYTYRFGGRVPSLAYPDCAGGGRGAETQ", "settings": "protein: recombinant; tags: N-terminal GST; dsDNA, one strand shown", "procedure,_shortened": "as §1"}, "ELF3": {"target": "T4, ELF3 (Homo sapiens, UniProt P78545 1-371)", "T4 sequence": "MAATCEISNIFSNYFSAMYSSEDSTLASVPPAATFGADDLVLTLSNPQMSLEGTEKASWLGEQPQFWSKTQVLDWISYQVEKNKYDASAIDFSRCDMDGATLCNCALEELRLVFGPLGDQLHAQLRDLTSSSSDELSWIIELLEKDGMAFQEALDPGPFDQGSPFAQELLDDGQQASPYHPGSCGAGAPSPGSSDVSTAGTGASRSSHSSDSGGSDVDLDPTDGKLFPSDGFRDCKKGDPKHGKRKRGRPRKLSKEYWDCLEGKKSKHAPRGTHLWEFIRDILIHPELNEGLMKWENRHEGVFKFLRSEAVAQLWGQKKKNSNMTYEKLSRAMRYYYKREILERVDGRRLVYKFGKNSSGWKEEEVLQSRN", "settings": "protein: recombinant; tags: N-terminal GST; dsDNA, one strand shown", "procedure,_shortened": "as §1"}, "ETV1": {"target": "ETV1 (Homo sapiens, UniProt P50549 1-477)", "sequence (P50549 whole entry)": "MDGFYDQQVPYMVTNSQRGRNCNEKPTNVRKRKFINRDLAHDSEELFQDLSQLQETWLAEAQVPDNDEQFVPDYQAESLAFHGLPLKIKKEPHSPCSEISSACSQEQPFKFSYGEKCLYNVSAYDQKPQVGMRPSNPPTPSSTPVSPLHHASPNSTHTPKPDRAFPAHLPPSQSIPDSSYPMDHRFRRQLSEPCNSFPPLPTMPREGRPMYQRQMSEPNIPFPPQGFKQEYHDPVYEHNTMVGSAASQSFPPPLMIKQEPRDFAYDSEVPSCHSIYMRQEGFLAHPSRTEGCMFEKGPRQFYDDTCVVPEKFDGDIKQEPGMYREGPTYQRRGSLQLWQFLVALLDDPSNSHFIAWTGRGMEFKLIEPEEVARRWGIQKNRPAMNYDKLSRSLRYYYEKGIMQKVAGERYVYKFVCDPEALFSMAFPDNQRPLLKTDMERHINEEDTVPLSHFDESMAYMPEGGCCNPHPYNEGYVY", "settings": "protein: recombinant; tags: N-terminal GST; dsDNA, one strand shown", "procedure,_shortened": "as §1"}, "ERF": {"target": "T5, ERF (Homo sapiens, UniProt P50548 1-548)", "T5 sequence": "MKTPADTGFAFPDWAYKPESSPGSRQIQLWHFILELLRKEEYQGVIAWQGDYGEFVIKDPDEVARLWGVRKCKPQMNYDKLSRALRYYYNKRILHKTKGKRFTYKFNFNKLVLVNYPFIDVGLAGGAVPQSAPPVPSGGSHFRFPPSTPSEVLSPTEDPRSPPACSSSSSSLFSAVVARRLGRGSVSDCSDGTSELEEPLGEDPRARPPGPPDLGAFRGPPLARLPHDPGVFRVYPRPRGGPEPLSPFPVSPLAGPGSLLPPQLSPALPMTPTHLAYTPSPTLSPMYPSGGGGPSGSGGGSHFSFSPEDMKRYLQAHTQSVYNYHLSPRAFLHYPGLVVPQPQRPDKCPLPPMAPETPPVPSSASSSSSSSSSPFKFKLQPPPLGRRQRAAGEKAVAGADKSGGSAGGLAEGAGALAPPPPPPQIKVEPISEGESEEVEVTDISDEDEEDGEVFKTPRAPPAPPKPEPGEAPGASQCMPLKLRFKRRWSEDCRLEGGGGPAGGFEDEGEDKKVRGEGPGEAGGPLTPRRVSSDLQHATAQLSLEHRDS", "settings": "protein: recombinant; tags: N-terminal GST; dsDNA, one strand shown", "procedure,_shortened": "as §1"}, "ETV3L": {"target": "T6, ETV3L (Homo sapiens, UniProt Q6ZN32 1-361)", "T6 sequence": "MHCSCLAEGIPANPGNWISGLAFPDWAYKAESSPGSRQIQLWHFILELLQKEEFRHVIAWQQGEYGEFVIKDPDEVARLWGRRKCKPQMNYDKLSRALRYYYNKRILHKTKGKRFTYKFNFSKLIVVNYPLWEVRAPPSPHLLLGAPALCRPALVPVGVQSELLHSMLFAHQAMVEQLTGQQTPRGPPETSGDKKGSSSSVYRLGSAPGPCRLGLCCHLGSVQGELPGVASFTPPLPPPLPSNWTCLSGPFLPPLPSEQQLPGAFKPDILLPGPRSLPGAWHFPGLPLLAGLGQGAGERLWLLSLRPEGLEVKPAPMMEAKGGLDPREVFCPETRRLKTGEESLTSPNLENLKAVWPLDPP", "settings": "protein: recombinant; tags: N-terminal GST; dsDNA, one strand shown", "procedure,_shortened": "as §1"}, "SPDEF": {"target": "T7, SPDEF (Homo sapiens, UniProt O95238 1-335)", "T7 sequence": "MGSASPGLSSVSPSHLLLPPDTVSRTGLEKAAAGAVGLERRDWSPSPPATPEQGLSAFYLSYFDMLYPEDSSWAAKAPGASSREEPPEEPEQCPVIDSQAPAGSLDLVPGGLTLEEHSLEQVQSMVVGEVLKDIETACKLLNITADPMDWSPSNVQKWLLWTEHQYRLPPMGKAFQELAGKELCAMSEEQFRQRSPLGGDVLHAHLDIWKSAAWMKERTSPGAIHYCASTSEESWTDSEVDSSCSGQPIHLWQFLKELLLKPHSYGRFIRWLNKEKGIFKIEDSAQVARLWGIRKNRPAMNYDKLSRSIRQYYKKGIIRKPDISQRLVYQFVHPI", "settings": "protein: recombinant; tags: N-terminal GST; dsDNA, one strand shown", "procedure,_shortened": "as §1"}, "HSF1": {"target": "HSF1 (Homo sapiens, UniProt Q00613 1-529)", "sequence (Q00613 whole entry)": "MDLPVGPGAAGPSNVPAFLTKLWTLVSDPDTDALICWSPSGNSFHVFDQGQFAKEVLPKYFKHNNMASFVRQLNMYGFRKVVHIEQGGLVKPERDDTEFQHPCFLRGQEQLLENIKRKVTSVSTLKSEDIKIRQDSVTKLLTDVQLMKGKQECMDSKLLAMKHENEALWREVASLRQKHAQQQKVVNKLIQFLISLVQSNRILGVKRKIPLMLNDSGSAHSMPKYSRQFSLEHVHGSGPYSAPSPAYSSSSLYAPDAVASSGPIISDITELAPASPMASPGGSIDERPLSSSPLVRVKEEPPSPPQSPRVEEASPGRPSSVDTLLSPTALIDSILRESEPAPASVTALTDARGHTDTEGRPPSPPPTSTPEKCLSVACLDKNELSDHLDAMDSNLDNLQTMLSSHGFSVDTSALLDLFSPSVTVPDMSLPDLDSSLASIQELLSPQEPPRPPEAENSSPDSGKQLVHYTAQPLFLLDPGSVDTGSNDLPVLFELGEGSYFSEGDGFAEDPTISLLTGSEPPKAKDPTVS", "settings": "protein: recombinant; tags: N-terminal GST; chain copies: 3; dsDNA, one strand shown", "procedure,_shortened": "as §1"}}}
{"sequence": "TCGTTG", "values": [{"measurement": "binding signal", "setting": "FLI1", "result": "1.01 fold enrichment (6-mer frequency, TF over GST control)"}, {"measurement": "binding signal", "setting": "ELK4", "result": "1.1 fold enrichment (6-mer frequency, TF over GST control)"}, {"measurement": "binding signal", "setting": "ETV2", "result": "1.19 fold enrichment (6-mer frequency, TF over GST control)"}, {"measurement": "binding signal", "setting": "ELF3", "result": "1.07 fold enrichment (6-mer frequency, TF over GST control)"}, {"measurement": "binding signal", "setting": "ETV1", "result": "1.02 fold enrichment (6-mer frequency, TF over GST control)"}, {"measurement": "binding signal", "setting": "ERF", "result": "1.03 fold enrichment (6-mer frequency, TF over GST control)"}, {"measurement": "binding signal", "setting": "ETV3L", "result": "1.1 fold enrichment (6-mer frequency, TF over GST control)"}, {"measurement": "binding signal", "setting": "SPDEF", "result": "1.01 fold enrichment (6-mer frequency, TF over GST control)"}]}
{"sequence": "GAAGGT", "values": [{"measurement": "binding signal", "setting": "HSF1", "result": "1.14 fold enrichment (6-mer frequency, TF over GST control)"}]}
